Values joined by “and” are separate entries in the source; they are usually repeats but may differ in a detail not shown here. Equal entries are not always repeated. For some assays here: Measured potencies and affinities stand elsewhere. Active and inactive are the calls of the source. Unless noted, how the calls were made is not given here.
How the values were obtained:
[1] = antimalarial activity against Dd2 strain (AID 2302;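 active means growth inhibition above 50% at the single 2 µM test dose, taken to imply half-maximal potency below 2 µM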;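 further: 0% = DMSO untreated growth and 100% = chloroquine plus artemisinin killed control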); conditions: P. falciparum Dd2 in RBCs, LDH growth readout, 72 h; at 2 µM; stronger effect = higher value
[2] = human hepatoma cell viability loss – ATP luminescence, cytotoxicity control for P. falciparum antimalarial project, primary screen (AID 2303;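 active means inhibition above 50%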;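 further: 0% = DMSO wells and 100% = digitonin-killed cells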); conditions: HepG2 viability, 24-48 h, at 10 µM, stronger effect = higher value
[3] = target: L-lactate dehydrogenase (Plasmodium falciparum (isolate CDC / Honduras)) (UniProt Q27743); experiment: PfLDH activity inhibition – cell lysate, 3D7 strain, counter-screen for P. falciparum growth inhibition project (AID 2304);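 further: 0% = vehicle and 100% = reference inhibitor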; conditions: P. falciparum 3D7 crude extract, LDH APAD/NBT absorbance; at 2 µM; stronger effect = higher value
Sequence of L-lactate dehydrogenase (Plasmodium falciparum (isolate CDC / Honduras)) (Q27743 whole entry, looked up): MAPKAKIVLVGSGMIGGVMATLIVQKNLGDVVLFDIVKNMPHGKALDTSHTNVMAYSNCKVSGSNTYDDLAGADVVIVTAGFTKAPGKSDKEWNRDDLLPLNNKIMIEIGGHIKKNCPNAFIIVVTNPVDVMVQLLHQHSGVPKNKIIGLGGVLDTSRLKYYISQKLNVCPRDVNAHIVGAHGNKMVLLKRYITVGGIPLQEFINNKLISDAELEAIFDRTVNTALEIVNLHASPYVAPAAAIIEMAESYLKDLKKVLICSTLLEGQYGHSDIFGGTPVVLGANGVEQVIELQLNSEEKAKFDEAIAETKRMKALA

[4] = inhibition of 3D7 malaria parasite growth – strain 3D7 (AID 2306);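 further: 0% = DMSO wells and 100% = chloroquine plus artemisinin control wells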; conditions: P. falciparum 3D7 erythrocytic growth, LDH absorbance, 72 h; at 2 µM; stronger effect = higher value
[5] = target: Calcium-dependent protein kinase 1 (Plasmodium falciparum (isolate 3D7)) (UniProt P62344); experiment: PfCDPK1 kinase inhibitors, biochemical, TCAMS library (AID 1159585; cut-off not given, nearly all actives have IC50 up to about 0.98 µM;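 further: inhibitors leave more ATP so luminescence rises with inhibition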); conditions: recombinant PfCDPK1, Kinase-Glo ATP depletion luminescence
Sequence of Calcium-dependent protein kinase 1 (Plasmodium falciparum (isolate 3D7)) (P62344 whole entry, looked up): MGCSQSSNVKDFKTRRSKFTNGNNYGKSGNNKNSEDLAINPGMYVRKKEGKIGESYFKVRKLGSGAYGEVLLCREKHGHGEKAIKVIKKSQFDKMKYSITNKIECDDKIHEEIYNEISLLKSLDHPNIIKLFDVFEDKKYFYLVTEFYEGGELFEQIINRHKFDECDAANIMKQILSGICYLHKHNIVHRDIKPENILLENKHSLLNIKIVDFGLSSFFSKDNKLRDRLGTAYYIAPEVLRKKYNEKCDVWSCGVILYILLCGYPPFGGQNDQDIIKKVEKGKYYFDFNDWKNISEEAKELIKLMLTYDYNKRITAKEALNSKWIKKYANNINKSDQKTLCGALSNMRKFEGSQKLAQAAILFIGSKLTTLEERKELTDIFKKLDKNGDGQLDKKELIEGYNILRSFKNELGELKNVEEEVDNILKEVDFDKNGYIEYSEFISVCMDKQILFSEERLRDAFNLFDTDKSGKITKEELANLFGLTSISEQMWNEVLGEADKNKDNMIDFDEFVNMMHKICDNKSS

[6] = target: Plasmodium falciparum protein kinase 6 (PK6, PF3D7_1337100) (UniProt Q8IDW1); experiment: PfPK6 kinase inhibitors, biochemical, TCAMS library (AID 1159586); conditions: recombinant PfPK6, Kinase-Glo ATP depletion luminescence
Sequence of Plasmodium falciparum protein kinase 6 (PK6, PF3D7_1337100) (Q8IDW1 1-305): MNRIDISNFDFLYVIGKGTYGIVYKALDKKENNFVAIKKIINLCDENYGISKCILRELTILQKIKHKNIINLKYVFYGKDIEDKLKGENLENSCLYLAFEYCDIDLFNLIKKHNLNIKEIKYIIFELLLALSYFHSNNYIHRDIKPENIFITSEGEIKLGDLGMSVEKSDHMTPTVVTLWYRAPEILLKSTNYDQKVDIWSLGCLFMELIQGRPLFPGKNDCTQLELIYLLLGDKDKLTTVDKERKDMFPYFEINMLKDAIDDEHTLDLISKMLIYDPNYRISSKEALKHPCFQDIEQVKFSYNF

[7] = target: Protein kinase 7 (PK7), Plasmodium falciparum 3D7 (PF3D7_0213400) (UniProt Q7YTF7); experiment: inhibition of Plasmodium PK7 catalytic activity – biochemical, TCAMS antimalarial set, Kinase-Glo luminescence (AID 1159587); conditions: recombinant PfPK7, Kinase-Glo ATP depletion luminescence
Sequence of Protein kinase 7 (PK7), Plasmodium falciparum 3D7 (PF3D7_0213400) (Q7YTF7 1-343): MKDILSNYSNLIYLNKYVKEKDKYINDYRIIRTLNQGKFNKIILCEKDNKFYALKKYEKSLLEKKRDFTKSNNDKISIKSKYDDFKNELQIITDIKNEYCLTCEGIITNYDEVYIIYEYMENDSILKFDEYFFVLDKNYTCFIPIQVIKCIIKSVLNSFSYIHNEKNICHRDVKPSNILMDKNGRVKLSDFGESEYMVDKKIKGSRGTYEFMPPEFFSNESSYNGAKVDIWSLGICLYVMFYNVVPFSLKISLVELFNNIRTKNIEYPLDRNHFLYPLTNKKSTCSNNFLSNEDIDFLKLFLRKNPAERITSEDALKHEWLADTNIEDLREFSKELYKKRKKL

[8] = target: Calcium-dependent protein kinase 4 (Plasmodium falciparum (isolate 3D7)) (UniProt Q8IBS5); experiment: PfCDPK4 kinase inhibitors, biochemical, TCAMS library (AID 1159588; cut-off not given, nearly all actives have IC50 up to about 0.91 µM); conditions: recombinant PfCDPK4, Kinase-Glo ATP depletion luminescence
Sequence of Calcium-dependent protein kinase 4 (Plasmodium falciparum (isolate 3D7)) (Q8IBS5 whole entry, looked up): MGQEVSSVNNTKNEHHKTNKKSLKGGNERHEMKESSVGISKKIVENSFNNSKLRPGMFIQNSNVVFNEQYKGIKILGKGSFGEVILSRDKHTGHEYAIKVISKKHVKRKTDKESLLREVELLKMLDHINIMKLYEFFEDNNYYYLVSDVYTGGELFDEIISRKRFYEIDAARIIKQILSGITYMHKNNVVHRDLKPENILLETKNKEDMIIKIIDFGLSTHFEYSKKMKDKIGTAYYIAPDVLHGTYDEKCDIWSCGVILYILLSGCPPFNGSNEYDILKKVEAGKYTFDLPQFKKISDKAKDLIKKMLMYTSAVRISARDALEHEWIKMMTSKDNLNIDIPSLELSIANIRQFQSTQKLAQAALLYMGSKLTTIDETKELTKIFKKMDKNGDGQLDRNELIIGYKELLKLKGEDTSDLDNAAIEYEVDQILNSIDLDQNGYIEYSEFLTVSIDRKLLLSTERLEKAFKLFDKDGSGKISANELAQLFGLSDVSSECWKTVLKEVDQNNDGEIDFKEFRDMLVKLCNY

O=C(/C=C/c1ccc(Cl)c(Cl)c1)NCCCCCN1CC[C@H](NC(=O)c2ccc3c(c2)OCO3)C1
inactive: growth inhibition [1] 3% | inhibition [2] 32% | inhibition [3] 0% | outcome [5] | outcome [6] | outcome [7] | outcome [8]
active: growth inhibition [4] 94%

O=C(Nc1ccncc1)c1cn(-c2ccccc2)nc1-c1cccs1
inactive: growth inhibition [1] 10% | inhibition [2] 7% | inhibition [3] 4% | outcome [5] | outcome [6] | outcome [7] | outcome [8]
active: growth inhibition [4] 98%

CCCCCCNc1c2ccccc2nc2ccccc12
inactive: growth inhibition [1] 32% | inhibition [2] 24% | inhibition [3] -3% | outcome [5] | outcome [6] | outcome [7] | outcome [8]
active: growth inhibition [4] 97%

Cc1cc(NCC2CCN(CC3CCCCC3)C2)nc(Nc2ccc(Br)cc2)n1 (stereo not given)
inactive: inhibition [2] -2% | inhibition [3] 0% | outcome [5] | outcome [6] | outcome [7] | outcome [8]
active: growth inhibition [1] 78% | growth inhibition [4] 101%

CCCS(=O)(=O)N1CCC(CO)(Cc2ccccc2C(F)(F)F)CC1
inactive: inhibition [2] -1% | inhibition [3] -2% | outcome [5] | outcome [6] | outcome [7] | outcome [8]
active: growth inhibition [1] 57% | growth inhibition [4] 97%

Oc1ccc(OCc2ccccn2)cc1
inactive: growth inhibition [1] 0% | inhibition [2] 5% | inhibition [3] 2% | outcome [5] | outcome [6] | outcome [7] | outcome [8]
active: growth inhibition [4] 98%

CCCCCCN1CCCN(Cc2ccc(C(=O)Nc3ccc(CC)cc3)cc2)CC1
inactive: inhibition [3] 2% | outcome [5] | outcome [6] | outcome [7] | outcome [8]
active: growth inhibition [1] 50% | inhibition [2] 53% | growth inhibition [4] 97%

CS(=O)(=O)c1ccc(CCNCc2ccc(-c3ccc(CN(C(=O)c4cccc(C#N)c4)C4CCN(Cc5ccccc5)CC4)cc3)nc2)cc1
inactive: inhibition [2] 20% | inhibition [3] 1% | outcome [5] | outcome [6] | outcome [7] | outcome [8]
active: growth inhibition [1] 56% | growth inhibition [4] 96%

O=C(Nc1ccc(CN2CCN(S(=O)(=O)c3ccc(Cl)s3)CC2)cc1)c1cccs1
active: growth inhibition [1] 87% | growth inhibition [4] 92%
inactive: inhibition [2] 14% | inhibition [3] 2% | outcome [5] | outcome [6] | outcome [7] | outcome [8]

N#CC(c1ccc(Br)cc1)c1ccc2c(C(F)(F)F)cc(C(F)(F)F)nc2n1 (stereo not given)
active: growth inhibition [1] 98% | inhibition [2] 75% | growth inhibition [4] 101%
inactive: inhibition [3] -2% | outcome [5] | outcome [6] | outcome [7] | outcome [8]

N#Cc1cccc(NC(=O)Nc2ccc(CC(=O)N3CCc4cc(Cl)c(N5CCN(C/C=C/c6ccccc6)CC5)cc43)cc2)c1
inactive: inhibition [2] -4% | inhibition [3] -4% | outcome [5] | outcome [6] | outcome [7] | outcome [8]
active: growth inhibition [1] 61% | growth inhibition [4] 91%

O=C(Nc1ccc(C(F)(F)F)cc1)Nc1ccccc1N1CCNCC1
inactive: inhibition [2] 39% | inhibition [3] 4% | outcome [5] | outcome [6] | outcome [7] | outcome [8]
active: growth inhibition [1] 69% | growth inhibition [4] 94%

O=C(Nc1cccc(C(F)(F)F)c1)Nc1ccc(Cl)c(Cl)c1
active: growth inhibition [1] 100% | growth inhibition [4] 100%
inactive: inhibition [2] 5% | inhibition [3] -4% | outcome [5] | outcome [6] | outcome [7] | outcome [8]

c1ccc(Oc2ccc(Nc3ccnc4cc(-c5ccc(CN6CCOCC6)o5)ccc34)cc2)nc1
active: growth inhibition [1] 73% | growth inhibition [4] 92%
inactive: inhibition [2] 5% | inhibition [3] 0% | outcome [5] | outcome [6] | outcome [7] | outcome [8]

COc1ccc2ncc(F)c(CCN3CCC(CNC(=O)C(=O)c4c[nH]c5ccccc45)CC3)c2n1
active: growth inhibition [1] 99% | growth inhibition [4] 103%
inactive: inhibition [2] 48% | inhibition [3] -6% | outcome [5] | outcome [6] | outcome [7] | outcome [8]

CC(C)(C)OC(=O)N(Cc1cc(-n2nnnc2C(F)(F)F)ccc1O)[C@H]1CCCN(C(=O)OC(C)(C)C)[C@H]1c1ccccc1
inactive: inhibition [2] 14% | inhibition [3] -5% | outcome [5] | outcome [6] | outcome [7] | outcome [8]
active: growth inhibition [1] 66% | growth inhibition [4] 98%

CCCCCCCCNc1c2ccc(Cl)cc2nc2ccc(OC)cc12
inactive: inhibition [2] 11% | inhibition [3] -3% | outcome [5] | outcome [6] | outcome [7] | outcome [8]
active: growth inhibition [1] 96% | growth inhibition [4] 89%

CN(C)CCNC(=O)N1CCCN(c2ncnc3cc(-c4ccccc4)sc23)CC1
active: growth inhibition [4] 96%
inactive: growth inhibition [1] 37% | inhibition [2] 5% | inhibition [3] 5% | outcome [5] | outcome [6] | outcome [7] | outcome [8]

Cc1cc(N[C@@H](Cc2ccccc2)C(=O)NCCc2ccccc2)nc(NCCc2ccc(F)cc2)n1
active: growth inhibition [1] 89% | growth inhibition [4] 99%
inactive: inhibition [2] 9% | inhibition [3] 2% | outcome [5] | outcome [6] | outcome [7] | outcome [8]

CC1(C)N=C(N)N=C(N)N1OCCCCOc1ccccc1
inactive: inhibition [3] -1% | outcome [5] | outcome [6] | outcome [7] | outcome [8]
active: growth inhibition [1] 95% | inhibition [2] 60% | growth inhibition [4] 95%

O=C(Cn1cc(C=C2SC(=NC3CCCC3)N(C3CCCC3)C2=O)c2ccccc21)N1CCCC1
active: growth inhibition [1] 100% | growth inhibition [4] 100%
inactive: inhibition [2] 5% | inhibition [3] -1% | outcome [5] | outcome [6] | outcome [7] | outcome [8]

CN1CCC(C(=O)Nc2cccc(-c3ccc(-c4nc5ccc(C(F)(F)F)cc5[nH]4)s3)c2)CC1
inactive: inhibition [2] 29% | inhibition [3] 0% | outcome [5] | outcome [6] | outcome [7] | outcome [8]
active: growth inhibition [1] 95% | growth inhibition [4] 101%

COc1cccc(NC(=O)c2ccc(NCCCN3CC(C)CC(C)C3)c([N+](=O)[O-])c2)c1 (stereo not given)
active: growth inhibition [1] 68% | growth inhibition [4] 100%
inactive: inhibition [2] 14% | inhibition [3] -4% | outcome [5] | outcome [6] | outcome [7] | outcome [8]

O=C(Nc1cc(Cl)c(Cl)cc1NC(=O)c1cccc(-c2ccccc2)c1O)c1cccc(-c2ccccc2)c1O
active: growth inhibition [1] 100% | inhibition [2] 79% | growth inhibition [4] 100%
inactive: inhibition [3] 2% | outcome [5] | outcome [6] | outcome [7] | outcome [8]

COc1cc2c(cc1S(=O)(=O)c1ccc(NC(=O)c3cc4ccccc4s3)cc1)CCN(C)CC2
inactive: inhibition [2] 21% | inhibition [3] 2% | outcome [5] | outcome [6] | outcome [7] | outcome [8]
active: growth inhibition [1] 88% | growth inhibition [4] 100%

Cc1cc(C2CCN(CCCCNC(=O)c3ccc(NC(=O)c4ccc(Cl)cc4)cc3)CC2)c(C)cc1OCc1cccnc1
active: growth inhibition [1] 90% | growth inhibition [4] 101%
inactive: inhibition [2] 39% | inhibition [3] 0% | outcome [5] | outcome [6] | outcome [7] | outcome [8]

O=C(Nc1cccc(C(F)(F)F)c1)N1CCOC(CCN2CCC3(CCc4ccccc43)CC2)(c2ccc(Cl)c(Cl)c2)C1 (stereo not given)
active: growth inhibition [1] 70% | growth inhibition [4] 99%
inactive: inhibition [2] 31% | inhibition [3] 0% | outcome [5] | outcome [6] | outcome [7] | outcome [8]

Cc1cc(OCc2ccncc2)cc2c1C(=O)CC(C)(C)O2
inactive: growth inhibition [1] 0% | inhibition [2] -5% | inhibition [3] -5% | outcome [5] | outcome [6] | outcome [7] | outcome [8]
active: growth inhibition [4] 99%

COCc1cccc(-c2cc(-c3ccc(S(C)(=O)=O)cc3)cnc2N)c1
active: growth inhibition [1] 88% | growth inhibition [4] 98%
inactive: inhibition [2] 10% | inhibition [3] -2% | outcome [5] | outcome [6] | outcome [7] | outcome [8]

CN1CCN(c2cccc(-c3nnc(-c4cccc(OCC(=O)NCc5ccc(C(F)(F)F)cc5)c4)o3)c2)CC1
active: growth inhibition [1] 86% | growth inhibition [4] 98%
inactive: inhibition [2] 10% | inhibition [3] -4% | outcome [5] | outcome [6] | outcome [7] | outcome [8]

Cc1cc(N(C)C)nc(Nc2ccc(NC(=O)c3ccccc3F)cc2)n1
inactive: growth inhibition [1] 26% | inhibition [2] 0% | inhibition [3] 4% | outcome [5] | outcome [6] | outcome [7] | outcome [8]
active: growth inhibition [4] 89%

COc1c(C2CCN(CCCCNC(=O)c3noc(-c4ccc(C#N)cc4)n3)CC2)ccc2c1CCCC2
inactive: growth inhibition [1] -2% | inhibition [2] 32% | inhibition [3] -1% | outcome [5] | outcome [6] | outcome [7] | outcome [8]
active: growth inhibition [4] 99%

O=C(NCC1CCN(Cc2ccc(F)cc2)C1)c1cc(-c2cccc(C(F)(F)F)c2)cs1 (stereo not given)
active: growth inhibition [4] 93%
inactive: growth inhibition [1] 18% | inhibition [2] 38% | inhibition [3] -2% | outcome [5] | outcome [6] | outcome [7] | outcome [8]

Cc1[nH]c2cccc(F)c2c(=O)c1Cc1ccc(Cl)cc1 (tested in a mixture with another compound)
inactive: inhibition [2] 7% and 6% | inhibition [3] 5% | outcome [5] | outcome [6] | outcome [7] | outcome [8]
active: growth inhibition [1] 94% and 92% | growth inhibition [4] 94% and 93%

CN1CCC(NCc2ccc(-c3ccc(S(=O)(=O)NC4CCC4)s3)cc2)CC1
inactive: growth inhibition [1] 31% | inhibition [2] 31% | inhibition [3] 1% | outcome [5] | outcome [6] | outcome [7] | outcome [8]
active: growth inhibition [4] 92%

Cc1ccc2nc(C)cc(NC(=O)Nc3ccc(N(C)C)cc3)c2c1
inactive: growth inhibition [1] 41% | inhibition [2] 12% | inhibition [3] -3% | outcome [5] | outcome [6] | outcome [7] | outcome [8]
active: growth inhibition [4] 100%

COc1ccccc1C1CCN(C2CCC(NC(=O)/C=C/c3cc(F)cc(F)c3)CC2)CC1 (stereo not given)
inactive: growth inhibition [1] 15% | inhibition [2] 45% | inhibition [3] 0% | outcome [5] | outcome [6] | outcome [7] | outcome [8]
active: growth inhibition [4] 91%

NC1=NC(c2ccccc2)(c2ccccc2)C(=O)N1C1CCCCC1
inactive: inhibition [2] 13% | inhibition [3] 0% | outcome [5] | outcome [6] | outcome [7] | outcome [8]
active: growth inhibition [1] 87% | growth inhibition [4] 100%

COc1ccccc1N1CCN(Cc2cc(C(C)C)c(C)cc2O)CC1
inactive: inhibition [2] 7% | inhibition [3] 2% | outcome [5] | outcome [6] | outcome [7] | outcome [8]
active: growth inhibition [1] 98% | growth inhibition [4] 97%

N#Cc1cccc(NC(=O)Nc2ccc(-c3cccc(-c4nc5ccc(F)cc5[nH]4)c3)cc2)c1
active: growth inhibition [1] 100% | inhibition [2] 64% | growth inhibition [4] 102%
inactive: inhibition [3] 4% | outcome [5] | outcome [6] | outcome [7] | outcome [8]

— PubChem BioAssay
